Inconclusive results are not listed. Active and inactive are the calls of the source. Calls come from the whole dose curve; as a rule, active = well fitted inhibition curve with a large enough effect; inconclusive = small, poorly fitted or top-dose-only effect; inactive = no such curve, though single readings can be large or run the other way.
Potency is the fitted concentration of half-maximal effect.

A short description of this assay: InCell qHTS Assay for Inhibitors of the mTORC1 Signaling Pathway in MEF (Tsc2-/-, p53-/-) Cells: Hit Validation. Note: nearly all actives have a fitted effect of over 75% in size. As to conditions: phospho-rpS6 immunofluorescence, 24 h; activity change, negative = inhibition: at 38.3 µM (top of the series). From the text:
The mammalian target of rapamycin (mTOR) is an intracellular serine/threonine kinase Aberrant regulation of mTOR signaling plays a causative role in a number of human diseases, including cancer, benign tumors such as lymphangioleiomyomatosis (LAM) and Tuberous Sclerosis Complex (TSC), and metabolic diseases such as diabetes and obesity. This project aims to identify inhibitors of ribosomal protein S6 (rpS6) phosphorylation. The phosphorylation of rpS6 is a key event downstream of mTOR activation. The assay uses a phospho-specific antibody of phospho-rpS6 to detect inhibitors of mTOR activation. Mutations in the Tsc1 and Tsc2 genes are the underlying genetic lesions responsible for TSC, causing constitutive activation of the mTORC1 pathway and leading to profound effects on cell metabolism. Aberrant metabolism in cancer has recently received significant attention as a target to develop therapeutic agents in the treatment of cancer.1 As Tsc2-/- cells have lost the ability to respond to energy and growth factor deprivation, these cells are unable to properly down regulate cellular biosynthetic processes in response to metabolic stress, and are thus extremely sensitive to glucose deprivation-induced death.2 A central goal of this project is to explore the unique cell survival and metabolic properties of cells with Tsc1 or Tsc2 by screening for compounds that selectively target the Tsc2-/- MEFs by screening both Tsc2-/- and WT MEF cell lines. We hope to better understand these aspects of TSC physiology in order to exploit them for therapeutic benefit. NIH Molecular Libraries Probe Production Centers Network [MLPCN] NIH Chemical Genomics Center [NCGC] MLPCN Grant: NS059428 Assay Submitter (PI): Blenis, John; Harvard University
For quantitative high throughput analysis of mTORC1 signaling, we developed a cell-based assay for immuno-fluorescence based detection of rpS6 phosphorylation on the Acumen Explorer that will be used a platform for the primary small molecule screen. Mouse embryonic fibroblasts (MEFs) are cultured in 1536-well plates using DMEM + 10% FBS. Twenty-four hrs after plating, test compounds (solubilized in DMSO) are delivered and incubated with the cells for 24 hrs at 37 degree Celsius. Following the incubation, media with compound is aspirated and the cells are fixed in 4% paraformaldehyde (PFA) containing PBS + 0.2% TX-100. Next, PFA is aspirated, cells are washed two times with PBS plus 0.2% TX-100 and the cells are blocked for 1 hr at room temperature (blocking buffer: LiCOR Blocking Buffer plus 0.2% TX-100). This is followed by aspiration and staining with Alexa-488 conjugated-phospho-rpS6 Ser235/236 antibody for 2 hours at room temperature (Cell Signaling Technology # 4803, 1:50 dilution in blocking buffer). Cells are washed two times with PBS plus 0.2% TX-100, and stained with 10 uM propidium iodide (PI) for 20-25 minutes for cell number measurement (1:500 dilution of Hoescht staining is also added for IN Cell imaging). The plates are scanned on the Acumen Explorer laser scanning instrument (TTP Labtech) using the 488nm laser for simultaneous excitation of the Alexa-488 and PI. The fluorescence emission from the Alexa-488 conjugated rpS6 phospho-235/236 antibody staining is selected using a […] band pass filter. Fluorescence emission from the PI stain is selected using a 575-640 nm band pass filter. The normalized phospho-S6 staining is calculated as the ratio of the integrated Alexa 488 intensity divided by the integrated PI intensity for the single concentration rapamycin control (7.5 nM) and DMSO columns. […] Inhibition of the pathway is defined based on the normalized phospho-S6 intensity in rapamycin treated cells. […]
A general note: Quantitative high-throughput screening tests each substance at several concentrations.
Regarding `CCOc1ccc(NC(=O)CSc2oc(-c3ccccc3)nc2S(=O)(=O)c2ccc(Cl)cc2)cc1`, the Potency is 3.69 µM (active). `CCN(CC)C(=O)c1ccc(NC(=O)CCn2nc(-c3ccc(C)cc3)c3ccccc3c2=O)cc1`: the activity change, negative = inhibition was -100%. Consider `Cc1ccccc1-n1c(/C=C/c2ccccc2F)nc2ccccc2c1=O`, for which the activity change, negative = inhibition was -100%. Regarding `COc1ccc2nc(NC(=O)c3nc(S(=O)(=O)Cc4cccc(C)c4)ncc3Cl)sc2c1`, the Potency is 18.5 µM (active). For `O=C(Nc1ccon1)c1cccn(Cc2cccc(Cl)c2)c1=O`, the activity change, negative = inhibition is -100%. On to `CCOc1ccc(CN(CCc2ccc3c(c2)OCO3)Cc2ccc(C)cc2)cc1`, for which the activity change, negative = inhibition is -100%. On to `Cc1ccccc1-c1nc(CN2C(=O)CN=C(c3ccccc3)c3ccccc32)c(C)o1`, for which the activity change, negative = inhibition is -100%. With `Cc1ccccc1-n1c(/C=C/c2c(C)[nH]c3ccccc23)nc2ccccc2c1=O`, the activity change, negative = inhibition was -100%. Take `CCN(CC)CCSc1nc2ccccc2c(=O)n1-c1ccc(Cl)cc1`: the activity change, negative = inhibition is -100%. Consider `Cc1ccc(-n2c(/C=C/c3ccc(Br)s3)nc3ccccc3c2=O)cc1C`, for which the activity change, negative = inhibition was -100%.

The record behind these values is PubChem BioAssay AID651791 (National Center for Advancing Translational Sciences (NCATS), 2012).
